About 2,000 (36%) of roughly 5,500 compounds were called active. Another 18% or so got no clear call; they are omitted. Rule as the data show it: active = normalized growth mostly below about 0.91 (no sharp cut-off); inconclusive = no clear call, values can overlap the other calls; inactive = mostly above about 0.92. The list shows a part of the results.
Assay: chemical genetic growth profiling, strain panel (AID 1159580);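 also: tested at 20 µM; growth read once vehicle control cultures reached saturation at 30 °C; 1 = growth at the plate median or of vehicle wells; lower values mean less growth of the strain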
Settings: growth OD

Measured: normalized growth

COc1cc2c(cc1OC)C(=O)OC2
inactive: S. cerevisiae deletion strains, locus YJR075W, strain HOC1, hits give low values 1.01 | S. cerevisiae deletion strains, locus YKL009W, strain mrt4, hits give low values 1.05 | S. cerevisiae deletion strains, locus YKL068W, hits give low values 1 | S. cerevisiae deletion strains, locus YKL085W, strain MDH1 (second series), hits give low values 1.01 | S. cerevisiae deletion strains, locus YKL085W, strain MDH1, hits give low values 1.01 | S. cerevisiae deletion strains, locus YKL160W, strain elf1, hits give low values 0.994 | S. cerevisiae deletion strains, locus YKL190W, strain CNB1, hits give low values 1 | S. cerevisiae deletion strains, locus YKR001C, strain vps1, hits give low values 1.01 | S. cerevisiae deletion strains, locus YKR026C, strain gcn3, hits give low values 0.992 | S. cerevisiae deletion strains, locus YKR091W, strain srl3, hits give low values 0.996 | S. cerevisiae deletion strains, locus YLL001W, strain dnm1, hits give low values 0.996 | S. cerevisiae deletion strains, locus YLL026W, hits give low values 0.991 | S. cerevisiae deletion strains, locus YLL041C, strain sdh2, hits give low values 1 | S. cerevisiae deletion strains, locus YLR027C, strain aat2, hits give low values 1 | S. cerevisiae deletion strains, locus YLR039C, strain RIC1, hits give low values 1.02 | S. cerevisiae deletion strains, locus YLR058C, strain SHM2, hits give low values 1.01 | S. cerevisiae deletion strains, locus YLR102C, strain apc9, hits give low values 1 | S. cerevisiae deletion strains, locus YLR113W, strain HOG1, hits give low values 0.971 | S. cerevisiae deletion strains, locus YLR221C, strain rsa3, hits give low values 1.01 | S. cerevisiae deletion strains, locus YLR258W, strain gsy2, hits give low values 0.992 | S. cerevisiae deletion strains, locus YLR262C, strain YPT6 (second series), hits give low values 1.02 | S. cerevisiae deletion strains, locus YLR262C, strain YPT6, hits give low values 1.02 | S. cerevisiae deletion strains, locus YLR268W, strain sec22, hits give low values 0.979 | S. cerevisiae deletion strains, locus YLR320W, strain mms22, hits give low values 0.995 | S. cerevisiae deletion strains, locus YLR330W, strain CHS5, hits give low values 1.01 | S. cerevisiae deletion strains, locus YLR342W, strain FKS1 (second series), hits give low values 1.07 | S. cerevisiae deletion strains, locus YLR342W, strain FKS1, hits give low values 0.999 | S. cerevisiae deletion strains, locus YLR357W, strain rsc2, hits give low values 0.96 | S. cerevisiae deletion strains, locus YLR370C, strain arc18, hits give low values 0.997 | S. cerevisiae deletion strains, locus YLR371W, strain rom2, hits give low values 1.01 | S. cerevisiae deletion strains, locus YLR384C, strain iki3, hits give low values 0.988 | S. cerevisiae deletion strains, locus YLR418C, strain cdc73, hits give low values 0.925 | S. cerevisiae deletion strains, locus YML016C, strain PPZ1, hits give low values 1 | S. cerevisiae deletion strains, locus YML032C, strain rad52, hits give low values 1.01 | S. cerevisiae deletion strains, locus YML120C, strain ndi1, hits give low values 1.01 | S. cerevisiae deletion strains, locus YML124C, strain tub3, hits give low values 0.994 | S. cerevisiae deletion strains, locus YMR058W, strain fet3, hits give low values 0.999 | S. cerevisiae deletion strains, locus YMR078C, strain ctf18, hits give low values 1 | S. cerevisiae deletion strains, locus YMR125W, strain sto1, hits give low values 0.984 | S. cerevisiae deletion strains, locus YMR129W, hits give low values 0.992 | S. cerevisiae deletion strains, locus YMR205C, strain PFK2, hits give low values 1.01 | S. cerevisiae deletion strains, locus YMR223W, strain ubp8, hits give low values 1.02 | S. cerevisiae deletion strains, locus YMR231W, strain pep5, hits give low values 0.99 | S. cerevisiae deletion strains, locus YMR263W, strain SAP30, hits give low values 0.994 | S. cerevisiae deletion strains, locus YMR307W, strain GAS1, hits give low values 1.09 | S. cerevisiae deletion strains, locus YNL067W, strain RPL9B, hits give low values 0.997 | S. cerevisiae deletion strains, locus YNL071W, strain lat1, hits give low values 0.995 | S. cerevisiae deletion strains, locus YNL128W, strain TEP1, hits give low values 0.99 | S. cerevisiae deletion strains, locus YNL153C, strain GIM3, hits give low values 0.978 | S. cerevisiae deletion strains, locus YNL183C, strain NPR1, hits give low values 0.987 | S. cerevisiae deletion strains, locus YNL209W, strain ssb2, hits give low values 0.979 | S. cerevisiae deletion strains, locus YNL233W, strain BNI4, hits give low values 0.992 | S. cerevisiae deletion strains, locus YNL248C, strain rpa49, hits give low values 0.978 | S. cerevisiae deletion strains, locus YNL250W, strain rad50, hits give low values 0.995 | S. cerevisiae deletion strains, locus YNL271C, strain bni1, hits give low values 1 | S. cerevisiae deletion strains, locus YNL298W, strain CLA4, hits give low values 1.02 | S. cerevisiae deletion strains, locus YNL307C, strain MCK1, hits give low values 1.02 | S. cerevisiae deletion strains, locus YNL322C, strain KRE1 (second series), hits give low values 0.996 | S. cerevisiae deletion strains, locus YNL322C, strain KRE1, hits give low values 1.01 | S. cerevisiae deletion strains, locus YNR049C, strain mso1, hits give low values 1 | S. cerevisiae deletion strains, locus YNR052C, strain pop2, hits give low values 1.01 | S. cerevisiae deletion strains, locus YOL006C, strain TOP1, hits give low values 0.996 | S. cerevisiae deletion strains, locus YOL012C, strain htz1 0.744 | S. cerevisiae deletion strains, locus YOL147C, strain pex11, hits give low values 1 | S. cerevisiae deletion strains, locus YOR001W, strain rrp6, hits give low values 0.993 | S. cerevisiae deletion strains, locus YOR061W, strain CKA2, hits give low values 1 | S. cerevisiae deletion strains, locus YOR069W, strain VPS5, hits give low values 1.01 | S. cerevisiae deletion strains, locus YOR070C, strain gyp1, hits give low values 0.984 | S. cerevisiae deletion strains, locus YOR080W, strain dia2, hits give low values 1.01 | S. cerevisiae deletion strains, locus YOR083W, strain WHI5, hits give low values 0.996 | S. cerevisiae deletion strains, locus YOR106W, strain vam3, hits give low values 0.99 | S. cerevisiae deletion strains, locus YOR136W, strain idh2, hits give low values 1 | S. cerevisiae deletion strains, locus YOR144C, strain elg1, hits give low values 1 | S. cerevisiae deletion strains, locus YOR184W, strain ser1, hits give low values 1.04 | S. cerevisiae deletion strains, locus YOR231W, strain MKK1, hits give low values 0.991 | S. cerevisiae deletion strains, locus YOR265W, strain rbl2, hits give low values 1.01 | S. cerevisiae deletion strains, locus YOR270C, strain vph1, hits give low values 0.971 | S. cerevisiae deletion strains, locus YOR290C, strain snf2, hits give low values 1.01 | S. cerevisiae deletion strains, locus YOR316C, strain cot1, hits give low values 1.01 | S. cerevisiae deletion strains, locus YPL051W, strain arl3, hits give low values 0.994 | S. cerevisiae deletion strains, locus YPL055C, strain LGE1, hits give low values 0.973 | S. cerevisiae deletion strains, locus YPL078C, strain atp4, hits give low values 1.01 | S. cerevisiae deletion strains, locus YPL106C, strain sse1, hits give low values 0.901 | S. cerevisiae deletion strains, locus YPL240C, strain hsp82, hits give low values 0.988 | S. cerevisiae deletion strains, locus YPL241C, strain CIN2, hits give low values 1 | S. cerevisiae deletion strains, locus YPL256C, strain CLN2, hits give low values 1 | S. cerevisiae deletion strains, locus YPR119W, strain clb2, hits give low values 0.995 | S. cerevisiae deletion strains, locus YPR141C, strain kar3, hits give low values 1 | S. cerevisiae deletion strains, locus YPR163C, strain tif3, hits give low values 0.989 | S. cerevisiae deletion strains, locus YPR167C, strain met16, hits give low values 1 | S. cerevisiae deletion strains, strain wtn01, hits give low values 1 | S. cerevisiae strains, strain wild type, hits give low values 1.01

Reference: PubChem BioAssay AID1159580 (chemical genetic matrix, 2015)
